Here are results for 20 molecules from PubChem BioAssay (NCATS).

A number with no mark means an inactive call. Inconclusive results are not listed. The source made the active and inactive calls. Unless noted, the call rests on the fitted dose curve; in most records, active means well fitted curve in the direction sought with a large enough effect; inconclusive means small, poorly fitted or top-dose-only effect, or another doubt; inactive means no such curve, though single readings can be large; an effect the other way counts as inactive or inconclusive. Bounds are passed on as bounds.

The target in assay [1] is Rap guanine nucleotide exchange factor 3 (Homo sapiens) (UniProt O95398). The experiment in a line: Confirmatory qHTS for agonist of cAMP-regulated guanine nucleotide exchange factor 3 (EPAC1) (AID 1645881).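 Further: EPAC1 catalysed release of BODIPY-GDP from Rap1B seen as fluorescence loss; nearly all actives have a fitted effect of over 75% in size.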
Rap guanine nucleotide exchange factor 3 (Homo sapiens), sequence (O95398 whole entry, looked up): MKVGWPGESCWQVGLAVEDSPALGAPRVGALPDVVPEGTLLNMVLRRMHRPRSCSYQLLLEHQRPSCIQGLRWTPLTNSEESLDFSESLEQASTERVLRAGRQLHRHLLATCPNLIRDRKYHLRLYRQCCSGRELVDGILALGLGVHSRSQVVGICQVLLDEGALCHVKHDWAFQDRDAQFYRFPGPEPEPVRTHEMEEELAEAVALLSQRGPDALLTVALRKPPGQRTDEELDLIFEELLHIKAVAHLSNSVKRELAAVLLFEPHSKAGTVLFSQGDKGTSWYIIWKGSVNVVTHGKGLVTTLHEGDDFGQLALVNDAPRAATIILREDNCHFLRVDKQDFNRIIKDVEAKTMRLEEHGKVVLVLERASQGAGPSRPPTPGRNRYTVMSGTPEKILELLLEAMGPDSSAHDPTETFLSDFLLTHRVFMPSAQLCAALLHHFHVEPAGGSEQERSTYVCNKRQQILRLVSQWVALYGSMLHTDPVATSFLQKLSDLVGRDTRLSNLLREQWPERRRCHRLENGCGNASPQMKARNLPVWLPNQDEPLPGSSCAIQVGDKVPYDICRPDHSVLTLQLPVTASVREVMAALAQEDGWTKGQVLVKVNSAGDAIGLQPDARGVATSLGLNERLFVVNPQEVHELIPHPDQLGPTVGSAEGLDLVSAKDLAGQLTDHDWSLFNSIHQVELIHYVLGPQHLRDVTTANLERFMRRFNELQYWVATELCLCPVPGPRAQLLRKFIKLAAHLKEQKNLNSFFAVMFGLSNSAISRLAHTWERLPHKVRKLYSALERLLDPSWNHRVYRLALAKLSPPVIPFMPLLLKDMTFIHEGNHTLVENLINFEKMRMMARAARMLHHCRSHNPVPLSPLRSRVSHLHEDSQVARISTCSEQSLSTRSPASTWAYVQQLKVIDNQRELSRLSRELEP
The target in assay [2] is Rap guanine nucleotide exchange factor 4 (Homo sapiens) (UniProt Q8WZA2). The assay can be described thus: Confirmatory qHTS for agonist of cAMP-regulated guanine nucleotide exchange factor 4 (EPAC2) (AID 1645884).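 Further: nucleotide exchange releases bodipy-GDP from Rap1 and this lowers its fluorescence; on the % scale 0 is the no-effect control and ±100 the full control effect; nearly all actives have a fitted effect of over 65% in size.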
Rap guanine nucleotide exchange factor 4 (Homo sapiens), sequence (Q8WZA2 whole entry, looked up): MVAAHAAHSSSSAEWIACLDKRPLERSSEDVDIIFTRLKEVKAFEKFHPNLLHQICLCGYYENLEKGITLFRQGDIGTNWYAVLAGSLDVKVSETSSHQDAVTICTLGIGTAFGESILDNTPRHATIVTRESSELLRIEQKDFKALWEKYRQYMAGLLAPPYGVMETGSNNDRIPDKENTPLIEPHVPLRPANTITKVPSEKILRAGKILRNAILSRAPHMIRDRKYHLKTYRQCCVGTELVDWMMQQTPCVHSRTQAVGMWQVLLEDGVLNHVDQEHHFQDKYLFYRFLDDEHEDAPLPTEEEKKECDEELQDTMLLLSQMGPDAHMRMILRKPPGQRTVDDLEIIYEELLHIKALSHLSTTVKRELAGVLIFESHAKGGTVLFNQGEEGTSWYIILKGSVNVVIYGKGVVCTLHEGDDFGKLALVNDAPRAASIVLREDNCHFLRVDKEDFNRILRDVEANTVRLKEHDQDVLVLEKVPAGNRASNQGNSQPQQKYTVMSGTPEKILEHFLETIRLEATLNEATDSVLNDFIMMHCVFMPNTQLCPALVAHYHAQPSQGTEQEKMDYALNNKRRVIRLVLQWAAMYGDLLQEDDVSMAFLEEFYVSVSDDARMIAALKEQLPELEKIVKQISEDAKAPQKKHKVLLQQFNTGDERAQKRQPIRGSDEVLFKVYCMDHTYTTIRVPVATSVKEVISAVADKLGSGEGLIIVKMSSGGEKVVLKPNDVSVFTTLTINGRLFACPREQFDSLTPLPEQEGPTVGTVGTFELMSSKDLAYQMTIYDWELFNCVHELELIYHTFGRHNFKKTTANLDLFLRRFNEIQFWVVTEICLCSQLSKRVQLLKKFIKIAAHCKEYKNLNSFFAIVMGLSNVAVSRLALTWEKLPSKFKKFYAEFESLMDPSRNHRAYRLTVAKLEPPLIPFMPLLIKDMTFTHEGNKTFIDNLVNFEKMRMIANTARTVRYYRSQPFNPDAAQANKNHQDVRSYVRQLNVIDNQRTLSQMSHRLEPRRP
Assay [3] has the same target. The assay can be described thus: Confirmatory qHTS for antagonist of cAMP-regulated guanine nucleotide exchange factor 4 (EPAC2) (AID 1645885; further: nearly all actives have a fitted effect of over 25% in size; further: potency means the concentration at half of the fitted maximal effect). (In general: qHTS replaces the single test concentration by a dilution series.)
Assay [4] addresses Rap guanine nucleotide exchange factor 3 (Homo sapiens) (UniProt O95398). The assay can be described thus: Counterscreen qHTS for antagonist of cAMP-regulated guanine nucleotide exchange factor 3 (EPAC1) (AID 1645888).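 Further: fluorescence loss as bound BODIPY-GDP is released from Rap1B; % of control where 0% means no effect.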 Put shortly: (§1)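 Measured: fluorescence of BODIPY-GDP bound to Rap1B, which falls as exchange proceeds. Conditions include 50 uM competing GDP, 5 and 30 min reads, and a later cAMP challenge for antagonist detection.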

Assay [5] has the same target. The experiment in a line: Counterscreen qHTS for agonist of cAMP-regulated guanine nucleotide exchange factor 3 (EPAC1) (AID 1645889). Further: % of control where 0% means no effect; nearly all actives have a fitted effect of over 40% in size. Put shortly: as §1
A general note: A counterscreen serves to expose hits that act by an unwanted route or on another target.

Assay [6] in a line: AP1 Signaling Pathway (AID 357; active means well fitted curve in either direction with a large enough effect, not every such curve was filed as active;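 further: ME-180 reporter cells stimulated with EGF at its EC50 level; on the % scale 0 is the no-effect control and ±100 the full control effect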). Put shortly: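 In this screen, ME-180 cells in Opti-MEM with 0.5% dialyzed FBS received EC50 EGF and compound titrations for 5 h. AP-1 reporter beta-lactamase was detected via CCF4 ratio, giving AC50 for positive and negative modulators.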
The nature of assay [7]: NFAT Signaling Pathway (AID 444; active means well fitted curve in either direction with a large enough effect, not every such curve was filed as active;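 further: carbachol stimulus at about its EC50 of 1 µM final; on the % scale 0 is the no-effect control and ±100 the full control effect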). Conditions: Jurkat NFAT-bla M1, carbachol, beta-lactamase ratio, 5 h; at 17.2 µM (top of the series) unless noted. The gist of the method: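 Jurkat cells carrying an NFAT-driven β-lactamase reporter and co-transfected muscarinic M1 receptor were treated with compound plus carbachol (1 uM final, an EC50 level) for 5 h at 37 °C. CCF4 loading followed for 1 h at RT; 460/530 nm ratio gave %activity.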

Assay [8] can be described thus: Stat Signaling Pathway (AID 446; active means well fitted curve in either direction with a large enough effect, not every such curve was filed as active;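 further: ME-180 cervical cancer cells given 40 pM IL-6 alongside compound; SIE-controlled beta-lactamase reporter measured as 460/530 nm FRET emission ratio; on the % scale 0 is the no-effect control and ±100 the full control effect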). Put shortly:
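Overnight-plated ME-180 cells bearing a STAT Inducible Element beta-lactamase reporter; 5 h co-exposure to compound and 40 pM IL-6; values normalized to 300 pM IL-6 and 125 nM JAK inhibitor controls.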

Assay [9] has as its target Glucocorticoid receptor (Homo sapiens) (UniProt P04150). The experiment in a line: GR-GFP Redistribution (AID 450;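 active means compounds whose dose series gives a full or clear partial fitted curve of increased nuclear translocation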; further: potency means the concentration at half of the fitted maximal effect). Conditions: U2OS GR-GFP nuclear translocation, laser cytometry, 2 h.
The target is the same in assay [10]. The assay can be described thus: GR-EFC Redistribution (AID 451; calls by dose curve; further: potency means the concentration at half of the fitted maximal effect). Conditions: CHO-K1 GR-EFC translocation, beta-gal luminescence, 2 h. The gist of the method:
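CHO-K1 cells stably expressing nuclear-localized β-gal enzyme acceptor and GR fused C-terminally to the enzyme donor fragment; ligand-driven nuclear translocation restores β-gal by complementation. Compounds titrated up to 46 uM final, 2 h at 37 °C; luminescence read.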

The target in assay [11] is Mitogen-activated protein kinase 10 (Mus musculus) (UniProt Q61831). The experiment in a line: JNK3 AlphaScreen Assay (AID 530; active means well fitted curve in either direction with a large enough effect, not every such curve was filed as active;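 further: kinase came from lysate of stimulated human HepG2 cells; signal reports phosphorylation of biotinylated GST-cJun 1-79 at Ser73 with 10 µM ATP; on the % scale 0 is the no-effect control and ±100 the full control effect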). The gist of the method:
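Biotinylated GST-cJun(1-79) served as substrate for JNK3 in HepG2 lysates stimulated with IL-1beta and TNF-alpha. ATP was 10 uM final, pH 7.6. Ser73 phosphorylation was quantified by AlphaScreen (680 nm excitation).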

Assay [12] has as its target 3',5'-cyclic-AMP phosphodiesterase 4B (Homo sapiens) (UniProt Q07343). The assay can be described thus: qHTS Assay for Inhibitors of PDE-IV (AID 607; active means well fitted activation curve with a large enough effect in the main read-out, with a control signal flat, not every such curve was filed as active; further: % of control where 0% means no effect). Put shortly: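 Live HEK293 cells with a modified cyclic nucleotide-gated (CNG) channel report intracellular cAMP via membrane-potential dye fluorescence (ex 535/em 590 nm). Endogenous PDE-IV was targeted. Compounds were tested at up to 22.9 uM final; RO 20-1724 100 uM served as control.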

In assay [13] the target is Cytochrome P450 3A4 (Homo sapiens) (UniProt P08684). The assay can be described thus: qHTS Assay for Activators of Cytochrome P450 3A4 (AID 885). Further: nearly all actives have a fitted effect of over 65% in size. Put shortly: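 Using 20nM recombinant human CYP3A4 in potassium phosphate (200mM), substrate Luciferin-PPXE at 25uM, luminescent luciferin detection followed a 60-min RT NADPH reaction; data scaled to 57 uM ketoconazole.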
Cytochrome P450 3A4 (Homo sapiens), sequence (P08684 whole entry, looked up): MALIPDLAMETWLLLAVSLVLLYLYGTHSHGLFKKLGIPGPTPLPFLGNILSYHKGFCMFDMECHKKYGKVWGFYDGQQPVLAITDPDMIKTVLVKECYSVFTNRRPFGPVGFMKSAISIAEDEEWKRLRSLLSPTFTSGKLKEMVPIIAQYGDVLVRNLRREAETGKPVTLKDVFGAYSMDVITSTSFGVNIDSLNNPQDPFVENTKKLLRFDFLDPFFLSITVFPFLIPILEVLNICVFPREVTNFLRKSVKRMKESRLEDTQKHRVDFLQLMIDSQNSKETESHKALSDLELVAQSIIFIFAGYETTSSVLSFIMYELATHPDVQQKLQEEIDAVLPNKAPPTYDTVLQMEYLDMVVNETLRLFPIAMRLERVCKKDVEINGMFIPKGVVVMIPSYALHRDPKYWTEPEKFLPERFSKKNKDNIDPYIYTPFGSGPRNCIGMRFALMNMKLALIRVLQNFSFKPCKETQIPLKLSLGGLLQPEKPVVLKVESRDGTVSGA
Assay [14] is described as follows: Confirmation and Secondary Assay for Modulators of Hemoglobin Beta Chain Splicing at IVS2 654 locus (AID 910). Further: % of control where 0% means no effect. Put shortly:
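HeLa cells stably carrying EGFP interrupted by mutant beta-globin IVS2-654 intron (CMV-driven) were treated with compound for 2 days at 37C; corrected splicing was scored as total peak GFP intensity per well (488 nm excitation, 500-520 nm emission).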

Assay [15] is described as follows: Confirmation and Secondary Assay for Modulators of Hemoglobin Beta Chain Splicing at IVS2 705 locus (AID 930).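 Further: HeLa cells stably expressing the EGFP-705 splicing reporter; GFP fluorescence per well restored by corrected splicing of the IVS2-705 intron in EGFP; % of control where 0% means no effect.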 The gist of the method: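 HeLa cells stably carrying EGFP interrupted by mutant beta-globin intron 2 (IVS2-705) treated 2 days at 37C with compound; 500 nM antisense PNA as control. Correct splicing read as total peak GFP intensity per well by laser-scanning cytometry.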

Assay [16] deals with Cytochrome P450 3A4 (Homo sapiens) (UniProt P08684). The experiment in a line: qHTS Assay for Inhibitors and Substrates of Cytochrome P450 3A4 (AID 884). Further: on the % scale 0 is the no-effect control and ±100 the full control effect; nearly all actives have a fitted effect of over 50% in size. Put shortly:
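Luminescent readout of luciferin produced by CYP3A4 (20 nM) dealkylation of Luciferin-PPXE, 25 uM (its KM). NADPH-driven reaction ran 60 min at RT after 10 min compound preincubation; data scaled to 57 uM ketoconazole as 100% inhibition.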

For assay [17], the target named is Ubiquitin carboxyl-terminal hydrolase 1 (Homo sapiens) (UniProt O94782). The experiment in a line: Inhibitors of USP1/UAF1: Pilot qHTS (AID 504865).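 Further: rhodamine fluorescence freed from ubiquitin-rhodamine substrate followed over time; top concentration of the series differs between compounds; on the % scale 0 is the no-effect control and ±100 the full control effect; nearly all actives have a fitted effect of over 35% in size.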 The gist of the method:
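Kinetic fluorescence assay: 1nM USP1/UAF1, 15 min compound preincubation, then 150nM Ub-Rho; 480/540 nm.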

Ubiquitin carboxyl-terminal hydrolase 1 (Homo sapiens), sequence (O94782 whole entry, looked up): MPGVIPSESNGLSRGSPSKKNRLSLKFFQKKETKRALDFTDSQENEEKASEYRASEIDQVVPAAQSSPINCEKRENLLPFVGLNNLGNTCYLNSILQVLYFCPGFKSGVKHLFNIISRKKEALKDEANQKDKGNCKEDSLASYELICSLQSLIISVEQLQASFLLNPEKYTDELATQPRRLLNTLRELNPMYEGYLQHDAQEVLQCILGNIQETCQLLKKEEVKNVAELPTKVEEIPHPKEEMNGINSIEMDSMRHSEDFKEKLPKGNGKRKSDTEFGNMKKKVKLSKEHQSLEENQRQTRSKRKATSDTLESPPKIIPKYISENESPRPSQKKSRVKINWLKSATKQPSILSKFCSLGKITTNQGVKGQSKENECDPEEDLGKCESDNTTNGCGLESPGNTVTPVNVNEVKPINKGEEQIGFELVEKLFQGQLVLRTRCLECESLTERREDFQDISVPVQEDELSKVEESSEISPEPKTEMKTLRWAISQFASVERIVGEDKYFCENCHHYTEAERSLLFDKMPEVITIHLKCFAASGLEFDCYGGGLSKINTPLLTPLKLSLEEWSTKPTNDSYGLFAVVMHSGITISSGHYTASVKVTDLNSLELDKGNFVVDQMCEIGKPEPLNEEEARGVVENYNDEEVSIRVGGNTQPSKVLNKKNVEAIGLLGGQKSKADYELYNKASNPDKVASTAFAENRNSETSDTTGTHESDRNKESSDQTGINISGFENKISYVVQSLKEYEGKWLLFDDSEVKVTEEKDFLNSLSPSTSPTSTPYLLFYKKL
Glucocorticoid receptor (Homo sapiens), sequence (P04150 whole entry, looked up): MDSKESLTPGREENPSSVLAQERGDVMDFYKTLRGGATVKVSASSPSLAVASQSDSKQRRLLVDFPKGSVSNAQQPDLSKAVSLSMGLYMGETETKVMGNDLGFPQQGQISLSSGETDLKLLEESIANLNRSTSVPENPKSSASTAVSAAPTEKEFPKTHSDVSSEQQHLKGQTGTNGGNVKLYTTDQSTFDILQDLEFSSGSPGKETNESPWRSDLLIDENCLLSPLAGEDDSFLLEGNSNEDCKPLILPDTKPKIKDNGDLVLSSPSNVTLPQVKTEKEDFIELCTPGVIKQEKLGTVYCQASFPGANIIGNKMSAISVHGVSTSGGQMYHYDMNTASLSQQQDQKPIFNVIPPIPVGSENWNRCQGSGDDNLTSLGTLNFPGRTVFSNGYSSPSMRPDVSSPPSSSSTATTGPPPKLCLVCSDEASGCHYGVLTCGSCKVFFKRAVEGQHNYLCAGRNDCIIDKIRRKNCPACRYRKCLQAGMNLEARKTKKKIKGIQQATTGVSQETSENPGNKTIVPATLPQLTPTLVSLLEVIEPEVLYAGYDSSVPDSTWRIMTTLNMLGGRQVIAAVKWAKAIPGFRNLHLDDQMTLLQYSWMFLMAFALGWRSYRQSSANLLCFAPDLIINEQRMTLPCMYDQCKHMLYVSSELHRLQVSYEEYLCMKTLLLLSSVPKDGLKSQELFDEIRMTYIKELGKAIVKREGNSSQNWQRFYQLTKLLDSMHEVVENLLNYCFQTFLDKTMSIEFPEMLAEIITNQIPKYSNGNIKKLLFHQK
3',5'-cyclic-AMP phosphodiesterase 4B (Homo sapiens), sequence (Q07343 whole entry, looked up): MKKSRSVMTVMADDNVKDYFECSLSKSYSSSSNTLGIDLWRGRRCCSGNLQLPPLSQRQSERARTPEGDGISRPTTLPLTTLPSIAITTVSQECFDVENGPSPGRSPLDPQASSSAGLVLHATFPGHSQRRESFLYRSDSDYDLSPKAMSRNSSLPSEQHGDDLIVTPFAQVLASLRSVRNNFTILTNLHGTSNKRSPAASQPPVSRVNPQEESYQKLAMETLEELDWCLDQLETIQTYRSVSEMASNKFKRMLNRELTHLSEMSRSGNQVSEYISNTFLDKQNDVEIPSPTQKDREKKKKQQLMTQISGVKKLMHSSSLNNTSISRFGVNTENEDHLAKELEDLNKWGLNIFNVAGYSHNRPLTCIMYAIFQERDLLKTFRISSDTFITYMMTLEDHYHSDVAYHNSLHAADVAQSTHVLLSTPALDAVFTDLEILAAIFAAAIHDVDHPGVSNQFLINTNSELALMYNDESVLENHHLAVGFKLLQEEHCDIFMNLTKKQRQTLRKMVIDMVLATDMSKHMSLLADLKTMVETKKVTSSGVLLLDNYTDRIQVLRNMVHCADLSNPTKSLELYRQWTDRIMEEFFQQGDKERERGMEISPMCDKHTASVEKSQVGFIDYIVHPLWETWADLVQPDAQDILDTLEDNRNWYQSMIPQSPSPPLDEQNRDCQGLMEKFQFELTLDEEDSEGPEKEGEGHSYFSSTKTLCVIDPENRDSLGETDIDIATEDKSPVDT

Consider `Cc1ccc(C(=O)Nc2sc(C)c(C)c2C(=O)c2ccccc2)cc1`, for which the Potency result in assay [1] and in assay [3] was “inactive” throughout. For the same molecule, the activation was 4.34% [at 17.1 µM, percent relative to cAMP agonist control] in [2] and -4.34% [at 30.8 µM] in assay [5]. The activity change, negative = inhibition in assay [4] is -1.59% [at 30.8 µM].

In the case of `CC(C)n1c(/C=C\[C@@H](O)C[C@@H](O)CC(=O)O)c(-c2ccc(F)cc2)c2ccccc21`, the call in assay [6], in [8] and in assay [12] was inactive. For the same molecule, the activity change, negative = inhibition in [7] is 6.57%. Besides, the Potency in [9] and in [10] was more than 20.6 µM in each case. Moreover, the Potency result in assay [11] was “inactive”.

For `CC(=O)OC1CC2C(C)(C)C(O)CCC2(C)C2CC[C@]3(C)C(=CC(=O)OC3c3ccoc3)C12C` (some centres undefined), the Potency result in assay [13], in assay [14] and in [15] was “inactive” throughout.

Consider `Cc1ccc(S(=O)(=O)Nc2cccc(C(=O)NCC(c3ccco3)N3CCCCC3)c2)cc1F` (centres undefined), for which the Potency result in assay [1], in [2], in assay [3] and in [4] was “inactive” throughout.

As to `CC1=C(/C=C/C(C)=C/C=C/C(C)=C/C=C/C=C(C)/C=C/C=C(C)/C=C/C2=C(C)C(=O)C(O)CC2(C)C)C(C)(C)CC(O)C1=O` (centres undefined), the Potency result in assay [16], in assay [14], in assay [15] and in [17] was “inactive” each time.

`COc1ccccc1N1CC(C(=O)Nc2cc(C(F)(F)F)ccc2N2CCCC2)CC1=O` (centres undefined): the Potency entry in assay [1] and in assay [3] was “inactive” in each case. The activation in assay [2] is 9.01% [at 17.1 µM, percent relative to cAMP agonist control]; in [5] it was 9.96% [at 30.8 µM]. Further, in assay [4], the activity change, negative = inhibition was -8.33% [at 30.8 µM].

For the molecule `CC(=O)OC1CC2C(C)(C)C(O)C=C[C@@]2(C)C2CC[C@@]3(C)C(c4ccoc4)OC(=O)C4OC43[C@]12C` (some centres undefined), the Potency entry in [13], in [15] and in [17] was “inactive” throughout.

For `O=C(Nc1ccc(F)cc1F)C1CCN(c2ncccn2)CC1`, the Potency entry in assay [1], in assay [2], in [3], in [4] and in [5] was “inactive” in each case.

In the case of `COc1ccc(-c2coc3cc(O)ccc3c2=O)c(OC)c1O`, the Potency result in assay [16], in assay [14], in assay [15] and in [17] was “inactive” throughout.

Consider `COc1ccc(/C=C2\SC(=S)N(NS(=O)(=O)c3ccc(C)cc3)C2=O)c(OC)c1`, for which the Potency entry in assay [1] and in [3] was “inactive” each time. Moreover, the activation in assay [2] was 6.75% [at 17.1 µM, percent relative to cAMP agonist control]; in [5], 20% [at 30.8 µM]. Moreover, the activity change, negative = inhibition in [4] is 7.67% [at 30.8 µM].

As for `Cc1ccc(Cl)c2sc(N3CCN(C(=O)c4ccco4)CC3)nc12`, the Potency entry in [1] and in assay [3] was “inactive” each time. Besides, the activation in assay [2] is 3.67% [at 17.1 µM, percent relative to cAMP agonist control]. Moreover, in [4], the activity change, negative = inhibition is -12.9% [at 30.8 µM].

As for `COc1ccc(C(=O)COC(=O)CCN2C(=O)C3CC=CCC3C2=O)c(OC)c1` (centres undefined), the Potency result in [1] and in assay [3] was “inactive” in each case. The activation in assay [2] is 1.05% [at 17.1 µM, percent relative to cAMP agonist control]; in assay [5] it was -0.565% [at 30.8 µM]. In addition, the activity change, negative = inhibition in [4] was -27.6% [at 30.8 µM].

Take `CSc1ccccc1NC(=O)COc1ccccc1C`: the Potency result in assay [1] and in [3] was “inactive” in each case. The activation in [2] is 11.3% [at 17.1 µM, percent relative to cAMP agonist control]. The activity change, negative = inhibition in assay [4] is -1.84% [at 30.8 µM].

As to `CO/N=C(/COc1ccc(F)cc1)c1ccc(OC)cc1`, the Potency result in [1] and in assay [3] was “inactive” each time. Further, the activation in [2] is -0.137% [at 17.1 µM, percent relative to cAMP agonist control]; in assay [5] it was 2.57% [at 30.8 µM]. Moreover, the activity change, negative = inhibition in assay [4] was -12% [at 30.8 µM].

`NC1=NCCN1CC(=O)O`: the Potency result in [16], in [14], in assay [15] and in assay [17] was “inactive” throughout.

Regarding `CCC(Oc1ccccc1)C(=O)Nc1cc(Cl)ccc1-n1cncn1` (centres undefined), the Potency result in [1], in [2], in assay [4] and in [5] was “inactive” each time. Also, the Potency in assay [3] is 47.8 µM (active).

Regarding `NC(Cn1ccc(=O)c(O)c1)C(=O)O` (centres undefined), the Potency entry in assay [14], in assay [15] and in assay [17] was “inactive” each time.

With `Cc1cn(C2CC(N=[N+]=[N-])C(CO)O2)c(=O)[nH]c1=O` (centres undefined), the Potency entry in assay [14] and in [15] was “inactive” each time.

On to `Cc1onc(-c2ccccc2)c1C(=O)c1c[nH]c(C(=O)NCCCN2CCOCC2)c1`, for which the Potency entry in assay [1] and in [3] was “inactive” throughout. For the same molecule, the activation in assay [2] was -2.44% [at 17.1 µM, percent relative to cAMP agonist control]; in [5], -11.1% [at 30.8 µM]. Besides, in assay [4], the activity change, negative = inhibition was -20.3% [at 30.8 µM].

With `COC(=O)c1cc(=O)c(O)c2c(O)c(O)ccc2c1`, the Potency result in assay [16] and in assay [15] was “inactive” in each case.
